L3MBTL1 block: qHTS Assay for the Inhibitors of L3MBTL1; AlphaScreen L3MBTL1–H3K9me1 peptide binding; Potency, µM (top dose mostly 57.1 µM), without a hit: at the top dose activity, negative = inhibition, usual class: inhibitors; actives 0.66% (n = 230,000); AID 485360, 2010; note: % is set by controls: 0 for no effect and ±100 for the full control effect; nearly all actives have a fitted effect of over 60% in size
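L3MBTL1 (50 nM) pre-complexed 30 min with biotinylated H3(1-15)K9me1 peptide (75 nM), then compounds added for 30 min at room temperature; AlphaScreen streptavidin donor/nickel chelate acceptor beads (10 ug/mL final) read after 30 min dark incubation.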
G9a block: qHTS Assay for Inhibitors of Histone Lysine Methyltransferase G9a; Potency, µM (doses to about 102 µM), without a hit: at the highest dose activity, negative = inhibition, most hits filed as inhibitors; G9a H3K9 monomethylation, AlphaScreen, 2 h; actives 8.8% (n = 350,000); note: % is set by controls: 0 for no effect and ±100 for the full control effect; nearly all actives have a fitted effect of over 75% in size
Target sequence (Q96KQ7 913-1193 limits assumed): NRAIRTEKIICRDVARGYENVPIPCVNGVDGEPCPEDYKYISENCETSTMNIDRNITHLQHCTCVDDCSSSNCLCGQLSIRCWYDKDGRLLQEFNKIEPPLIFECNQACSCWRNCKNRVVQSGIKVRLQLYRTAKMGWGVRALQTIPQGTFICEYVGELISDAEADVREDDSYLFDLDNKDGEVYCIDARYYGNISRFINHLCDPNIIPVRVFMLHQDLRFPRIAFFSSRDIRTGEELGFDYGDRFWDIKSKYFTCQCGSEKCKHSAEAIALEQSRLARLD
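Readings reflect AlphaScreen signal from monomethyl-H3K9 antibody detection. HMT at 20 nM; substrate b-H3K9 500 nM; cofactor SAM 20 uM; 2 h RT reaction; compounds tested as titrations in qHTS with 15 min preincubation.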
Sfp PPTase inh: qHTS Assay for Inhibitors of Bacillus subtilis Sfp phosphopantetheinyl transferase (PPTase) | 4'-phosphopantetheinyl transferase ffp (Bacillus subtilis), Q9F4F7 | actives 3.5% (n = 310,000) | Biochemical Sfp PPTase activity, qHTS | Potency, µM, inactives show largest response in the series, negative = inhibition, most hits filed as inhibitors | AID 1490, 2009;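 note: the enzyme is Sfp with the accession as filed and its product quenches rhodamine fluorescence; 0% = enzyme reaction without inhibitor and -100% = no enzyme wells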
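Fluorescence-quenching assay with 15 nM Sfp, 5 uM rhodamine-CoA and 12.5 uM BHQ-2-labelled ybbR peptide in pH 7.6 Hepes/MgCl2 buffer. Enzyme was pre-incubated with compound for 15 min at room temperature. Rate was taken from the 30-min fluorescence change (525/598 nm).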
JMJD2A Tudor inh: qHTS Assay for Inhibitors of JMJD2A-Tudor Domain; AlphaScreen JMJD2A-Tudor / H3K4me3 peptide binding; actives 4.4% (n = 390,000); Potency, µM (doses to about 114 µM), without a hit: at the highest dose activity change, negative = inhibition, most hits filed as inhibitors; note: % is set by controls: 0 for no effect and ±100 for the full control effect; nearly all actives have a fitted effect of over 50% in size
BAZ2B block: qHTS Assay for Inhibitors of BAZ2B. Bromodomain adjacent to zinc finger domain protein 2B (Homo sapiens), Q9UIF8. AlphaScreen BAZ2B-H3K14Ac peptide displacement. Potency, µM (titrated, usually from 114 µM), inactives show at the highest dose activity change, negative = inhibition, hits mostly inhibitors. actives 4.4% (n = 360,000). AID 504333, 2011; note: % is set by controls: 0 for no effect and ±100 for the full control effect; nearly all actives have a fitted effect of over 60% in size
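BAZ2B 50 nM plus b-H3(5-23)K14Ac 50 nM, PBS pH 7.4/0.01% Tween-20, 30 min RT; compound added (max 110 uM), 30 min RT; streptavidin donor/Ni-chelate acceptor beads 10 ug/mL final, 20 min dark; AlphaScreen read.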
HP1b binding inh: HTS for Inhibitors of HP1-beta Chromodomain Interactions with Methylated Histone Tails. actives 0.56% (n = 390,000). Potency, µM (highest dose often 114 µM), for inactives: at the highest dose activity change, negative = inhibition, usual class: inhibitors. Chromobox protein homolog 1 (Homo sapiens), P83916. AlphaScreen HP1-beta / biotin-H3K9me3 peptide binding; note: nearly all actives have a fitted effect of over 70% in size
Target sequence (P83916 whole entry, looked up): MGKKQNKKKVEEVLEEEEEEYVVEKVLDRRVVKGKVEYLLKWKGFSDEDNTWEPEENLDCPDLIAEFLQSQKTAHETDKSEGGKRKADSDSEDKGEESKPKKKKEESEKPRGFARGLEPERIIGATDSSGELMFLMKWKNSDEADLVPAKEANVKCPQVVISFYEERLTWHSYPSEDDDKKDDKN
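HP1-beta protein (50 nM final) preincubated 30 min at room temperature with biotinylated H3(1-18)K9me3 peptide (50 nM) in PBS pH 7.4, 0.01% Tween-20, then compound added for 30 min. AlphaScreen streptavidin donor/nickel chelate acceptor beads (10 ug/mL final), 30 min dark, luminescence read.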
Numbers without * were called inactive; ? = inconclusive; . = not tested or not shown; [ ] = dose if it differs, or a comment. Compounds with a hit are over-represented: about 12% of the library has one in this group of screens. Calls come from the whole dose curve; as a rule, active = well fitted curve in the direction sought with a large enough effect; inconclusive = small, poorly fitted or top-dose-only effect, or another doubt; inactive = no such curve, though single readings can be large; an effect the other way counts as inactive or inconclusive. Potency is the fitted concentration of half-maximal effect.

SMILES	L3MBTL1 block	G9a block	Sfp PPTase inh	JMJD2A Tudor inh	BAZ2B block	HP1b binding inh
CCc1cc(-c2[nH]ncc2-c2ccc3c(c2)OCO3)c(O)cc1O	.	?	13%	32µM*	32µM*	?
Cc1nc(SCC(=O)N2CCN(C(=O)c3ccco3)CC2)c2c(C)c(C)sc2n1	2%	12%[59 µM]	24%	-24%	8%	-9%
Cc1cc(=O)c2cc(C(=O)Nc3ccc(C)c(C)c3)ccc2[nH]1	.	?	.	-10%	-1%	48%
COc1ccc(CCNC(=O)c2cc3sccc3n2Cc2ccc(Cl)cc2)cc1OC	.	-8%[59 µM]	.	?	-25%	19%
O=C(O)c1ccc(NS(=O)(=O)c2ccc3c(c2)C(=O)c2ccccc2C3=O)cc1	-23%	45µM*	-8%	-20%	-35%	24%
CCOC(=O)c1c(NC(=O)CSc2nnc(-c3ccccc3C)n2C)sc(C(C)=O)c1C	.	?	-16%	-31%	50µM*	-17%
Cc1ccc2nc(CSc3nc(C)ccc3C#N)[nH]c2c1	.	2.8µM*	-15%	?	-1%	22%
C/C(CCN1CCCCc2nc(C)c(C)cc21)=N\OC[C@@H](O)[C@@H]1O[C@@H]2OC(C)(C)O[C@@H]2[C@H]1O	.	.	16%	.	.	.
Cn1cccc1/C=C1\Cc2ccccc2C1=O	.	-8%[59 µM]	11%	-10%	-26%	21%
CC(C)(C)OC(=O)N1CC23CC(c4ccc(F)cc4)C(CC2S1(=O)=O)O3 (stereo not given)	.	.	23%	-8%	.	21%
O=C(Nc1ccccc1)c1cccc(C(=O)Nc2ccccc2)n1	.	-12%[12.7 µM]	17%	-8%	-17%	32%
O=C(CCS(=O)(=O)c1ccc(Br)cc1)N1CCN(c2ccc(F)cc2)CC1	.	50µM*	10%	-10%	56µM*	14%
Cc1cc(C)cc(-n2c(SCC(=O)Nc3ccccc3F)nc3c(oc4ccccc43)c2=O)c1	.	-28%[59 µM]	.	-11%	?	5%
CCN(c1cccc(C)c1)S(=O)(=O)c1nnc(NC(=O)c2cccs2)s1	.	3.2µM*	.	?	3.5µM*	?
CCOc1cc(C(=S)N2CCOCC2)ccc1OC(=O)c1ccccc1	-15%	22µM*	79µM*	-34%	?	-25%
COc1ccc(OCCNC2CCCC2)cc1	5%	10µM*	2%	79µM*	?	15%
CCCCCC[n+]1c(-c2ccccc2)csc1Nc1ccccc1	-17%	16µM*	0%	-11%	18µM*	17%
CC(C)(C)OC(=O)N1Cc2ccccc2C[C@H]1C(=O)N1CCC[C@H]1C(=O)O	.	18µM*	8%	-3%	2%	6%
FC(F)c1nc2ccccc2[nH]1	-29%	.	?	-8%	40µM*	23%
CC(=O)N(C)Cc1ccc(C(=O)CCl)cc1	-12%	?	79µM*	7%	-9%	?
CSc1ccc(C(=S)N2CCN(C(c3ccccc3)c3ccccc3)CC2)cc1	.	10µM*	35µM*	-31%	-37%	-39%
CC(=O)Nc1ccc(NS(=O)(=O)c2ccccc2)c2ccccc12	.	9%	-7%	-7%	5%	66%
COCCCNS(=O)(=O)c1cc(-c2onc(C)c2C)ccc1OC	.	-23%[59 µM]	.	-12%	-12%	46%
COc1cccc(CNC(=O)CCn2cccn2)c1	.	9%[59 µM]	.	1%	-3%	34%
CCc1cc(=O)oc2c(CNCc3c(F)cccc3Cl)c(O)ccc12	.	13%	18%	2%	-2%	44%

High-throughput results deposited in PubChem by National Center for Advancing Translational Sciences (NCATS).
